Source: PubChem BioAssay AID1851 (National Center for Advancing Translational Sciences (NCATS), 2009)
The whole screen tested about 16,000 compounds, of which about 5,100 (32%) were called active. Roughly 25% stayed inconclusive and do not appear here. Calls follow the shape of the dose curve; as a rule, active = well fitted curve in the direction sought with a large enough effect; inconclusive = small, poorly fitted or top-dose-only effect, or effect the other way; inactive = no such curve, though single readings can be large or run the other way. The list shows a part of the results.

molecular target: Cytochrome P450 3A4 (Homo sapiens) (UniProt P08684); assay: Cytochrome panel assay with activity outcomes; settings: recombinant CYP, pro-luciferin dealkylation, luminescence, p450-cyp3a4; series mostly up to 57.1 µM; activity, negative = inhibition: at the top concentration
% is scaled to controls: 0 for no effect and ±100 for the full control effect.

Sequence of Cytochrome P450 3A4 (Homo sapiens) (P08684 whole entry, looked up): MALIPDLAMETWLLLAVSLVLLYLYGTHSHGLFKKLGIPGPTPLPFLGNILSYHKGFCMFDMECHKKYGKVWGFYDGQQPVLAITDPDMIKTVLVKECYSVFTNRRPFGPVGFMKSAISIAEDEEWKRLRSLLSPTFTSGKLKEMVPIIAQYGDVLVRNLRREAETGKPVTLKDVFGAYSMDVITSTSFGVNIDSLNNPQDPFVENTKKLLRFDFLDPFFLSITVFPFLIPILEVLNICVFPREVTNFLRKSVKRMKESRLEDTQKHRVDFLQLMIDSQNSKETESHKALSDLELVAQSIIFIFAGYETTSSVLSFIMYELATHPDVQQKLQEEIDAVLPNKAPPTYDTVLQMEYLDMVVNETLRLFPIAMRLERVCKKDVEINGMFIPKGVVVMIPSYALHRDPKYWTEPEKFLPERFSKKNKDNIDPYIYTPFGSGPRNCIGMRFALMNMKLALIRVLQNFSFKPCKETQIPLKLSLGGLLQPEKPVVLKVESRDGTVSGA

activity, negative = inhibition, inactive:
CC(=O)OC[C@@H]1O[C@@H](O/N=C2/C[C@@H](O)[C@@H](O)[C@@H]3[C@@H]4C(=O)N(C5CCCCC5)C(=O)[C@H]4CC[C@@H]23)[C@H](OC(C)=O)[C@H](OC(C)=O)[C@@H]1OC(C)=O -21.5% [at 11.4 µM]
CO[C@@H]1COC(=O)C/C=C\[C@H](C)COC(=O)[C@H](C)NC(=O)C/C=C\[C@H]1C -19.1% [at 11.4 µM]
CCOC(=O)CCN1C(=O)[C@H]2[C@H]3[C@H](O)[C@H](O)C/C(=N/O[C@@H]4O[C@@H](COC(C)=O)[C@@H](OC(C)=O)[C@@H](OC(C)=O)[C@H]4OC(C)=O)[C@H]3CC[C@@H]2C1=O -10.4% [at 11.4 µM]
Cc1ccc(C(C)C)n1C(=O)OC(C)(C)C -18.1% [at 11.4 µM]
Nc1nc(N)nc(CC(=O)O)n1 -10.1% [at 11.4 µM]
NS(=O)(=O)c1ccc(N=Nc2ccc[nH]c2=O)cc1 -13.7% [at 11.4 µM]
OCCCNCc1ccccn1 -7.75% [at 11.4 µM]
Cc1ccc(S(=O)(=O)CC(O)CN2CCCC2=O)cc1 (stereo unspecified) -2.08%
O=C(Cc1ccccc1)NC1CCN(S(=O)(=O)c2ccc(C(=O)O)cc2)CC1 10.8%
Cc1ccc(C(=O)NC(=S)Nc2cccc3nsnc23)cc1 -8.47%
O=C(Cn1c(C(F)(F)F)nc2ccccc21)c1ccccc1 -8.98%
CCCCCCc1nc2ccccc2c(=O)n1NC(=O)c1c(O)c2c(n(CC(C)C)c1=O)CCCC2 10% [at 2.29 µM]
COc1ccc(-c2nc(N)c3ncn([C@H]4O[C@@H](CO)[C@@H](O)[C@@H]4O)c3n2)cc1 -0.494% [at 11.4 µM]
C(=C\c1nnc(-c2cccs2)o1)/c1ccccc1 -17.5%
S=C(Nc1ccccc1)N1CCCCC1 -4.5%
CN(C)Cc1ccccc1-c1nc(N(C)C)c2ccccc2n1 -28%
OC(COc1ccc(OCC(O)CN2CCCCCC2)cc1)CN1CCCCCC1 (stereo unspecified) 3.14%
c1ccc(-n2ncc3c(NCCCN4CCOCC4)ncnc32)cc1 -19.7%
O=C(Oc1ccccc1[N+](=O)[O-])c1cccnc1 -15.4%
O=C(c1cc(C(F)(F)F)cc(C(F)(F)F)c1)N1CCC2(CCN(Cc3ccccc3)CC2)CC1 6.76%
CC(C)NC1(C(N)=O)CCN(Cc2ccccc2)CC1 -7.69% [at 11.4 µM]
O=c1c(-c2ccc(F)cc2)nc2cnc(N3CCOCC3)nc2n1C[C@H]1CCCO1 -17.4%
CSc1ccc(NC(=O)Nc2cc(C)ccn2)cc1 -14.7% [at 11.4 µM]
COc1ccccc1-c1cc(NCc2cnc(C)cn2)ncn1 -29.9%
Cc1noc2ncnc(Oc3ccc4ccccc4c3)c12 -17.6%
Cc1nnsc1SCC(=O)O -4.96%
NC(=O)C[C@H](N)C(N)=O 2.14% [at 11.4 µM]
Cc1noc(C)c1-c1ccc2ncnc(NC3CCNCC3)c2c1 -15.9%
c1ccc(CCNc2nnnn2-c2ccccc2)cc1 -3.75% [at 2.29 µM]
CN(C)c1ccc(-c2noc(C3CCN(S(=O)(=O)c4cccc(C(=O)O)c4)CC3)n2)cc1 -21.2%
O=C(O)c1ccc(CNCc2ccccc2)cc1 -2.73% [at 11.4 µM]
CN(C)S(=O)(=O)c1ccc(C(=O)Nc2ccc(CN3CCCC3)cc2)cc1 24.6%
CCCn1nc(Oc2nc(NCC)nc(NCC)n2)ccc1=O -15%
COc1ccc(-c2nc3cnc(N4CCN(C)CC4)nc3n(C3CC3)c2=O)cc1 4.85%
Cc1ccc(C)c(NC(=O)Cn2nnc(C(=O)NCc3cccs3)c2N)c1 -15.7%
COC(=O)Cn1c(=N)n(CCN2CCCCC2)c2ccccc21 1.03%
N#Cc1c(-c2ccc3c(c2)OCO3)ccn2nc(-c3cccc(C(F)(F)F)c3)nc12 13.4%
COC(=O)c1ccc(NC(=O)c2ccccc2)o1 -12.8% [at 2.29 µM]
CN1CCN(C(=O)c2ccc(COc3ccc(C(C)(C)C)cc3)o2)CC1 -9.09% [at 2.29 µM]
C[C@@H](N=C(N)N)C(=O)O -8.02% [at 11.4 µM]
Cc1noc(C)c1C(=O)N1CCC2(CC1)CN(c1ncccn1)C2 -3.04%
COc1ccc(CCC(C)NC2C3CC4CC(C3)CC2C4)cc1 (stereo unspecified) -2.79% [at 2.29 µM]
CCc1ccc(N2CC(C(=O)NC3=NCCS3)CC2=O)cc1 (stereo unspecified) 3.42% [at 2.29 µM]
O=C(SCc1cccc2ccccc12)c1ccc(Cl)cc1 -17.6% [at 11.4 µM]
Cc1nc(CN2CCCCC2)c(O)c(=O)[nH]1 -5.47% [at 11.4 µM]

AC50, active:
Cc1cc(C)c(S(=O)(=O)N2CCN(c3ccc([N+](=O)[O-])c(NCc4ccco4)c3)CC2)c(C)c1 7.08 µM
O=C(O)c1cccc(N2CCCC2=O)c1 8.91 µM
CCCc1cc2c(cc1NC(=O)c1ccccc1Cl)OCO2 2.24 µM
Cc1ccc(S(=O)(=O)Nc2nc(C)c(NC(=O)Nc3ccc(Cl)cc3Cl)s2)cc1 15.8 µM
CCN(CCCNC(=O)C1CCN(S(=O)(=O)CC)CC1)c1cccc(C)c1 11.2 µM
COc1ccc(CNC(=O)/C=C/c2ccc(OCCCF)cc2)cc1 5.01 µM
Nc1c(S(=O)(=O)c2ccccc2)c2nc3ccccc3nc2n1Cc1ccco1 3.98 µM
Cc1ccc(Oc2ccccc2/C=C2\SC(=O)N(C)C2=O)cc1 14.1 µM
ON(CCc1ccncc1)Cc1ccccc1 1 µM
COC(=O)C/C=C\[C@@H](C)[C@@H](/C=N\O[C@@H](C)c1cn([C@H](CO)Cc2ccccc2)nn1)OC 3.98 µM
COC(=O)[C@@]1(Cc2ccc(F)cc2)[C@H]2c3cc(C(=O)N4CCCC4)n(Cc4c(CO)[nH]cc(C)c4=O)c3C[C@H]2CN1C(=O)c1ccccc1 2 µM
COc1ccc(S(=O)(=O)N(CCc2ccccc2)CC(=O)N2CCOCC2)cc1 7.08 µM
COc1cccc(-c2nc(NCc3ccccc3OC)c3ccccc3n2)c1 3.98 µM
Cc1ccc(S(=O)(=O)N2CCN(Cc3ccccc3C(F)(F)F)CC2)cc1 8.91 µM
CC1(C)Cc2c(sc3nc(SCC(=O)NCc4ccccc4)n(-c4ccccc4)c(=O)c23)CS1 3.55 µM
COc1cc(C2C(=O)N(C3CCCC3)CC(=O)N2Cc2ccco2)ccc1OC(C)C (stereo unspecified) 8.91 µM
O=C(CCN1C(=O)C2C3C=CC(C3)C2C1=O)NCCN1CCCc2ccccc21 (stereo unspecified) 3.98 µM
O=C(CCCn1c(=S)[nH]c2cc3c(cc2c1=O)OCO3)N1CCN(c2ccccc2)CC1 0.447 µM
S=c1[nH]nc(C2CCCCC2)n1/N=C/c1cccs1 12.6 µM
Cc1cccc(CNc2ncncc2-c2ccccc2Cl)c1 0.2 µM
Cc1ccc(NC(=O)N(Cc2ccco2)C(C)c2ccco2)cc1C (stereo unspecified) 3.16 µM
CCN1C(=O)C(CC(=O)Nc2ccc(OC)cc2)N(Cc2cccs2)C1=S (stereo unspecified) 3.98 µM
COc1ccccc1-c1nccc(-n2ccnc2)n1 1.58 µM
CN(CCc1ccc(Cl)c(Cl)c1)CCN1CCCCCC1 10 µM
COc1ccc(Cn2nnnc2C(c2ccccc2Cl)N2CCC(C(N)=O)CC2)cc1 (stereo unspecified) 12.6 µM
Cc1ccc(NC(=O)CC2CS(=O)(=O)CC2CC(=O)Nc2ccc(C)c(C)c2)cc1C (stereo unspecified) 3.98 µM
COc1ccc(CCN2C(=O)C(Oc3ccccc3C)C2c2ccc3c(c2)OCO3)cc1OC (stereo unspecified) 0.501 µM
COC(=O)c1sccc1NC(=O)CSc1ccccc1NS(=O)(=O)c1ccc(Cl)cc1 3.55 µM
COc1ccc2[nH]cc(CCNc3cc(-c4ccoc4)ncn3)c2c1 10 µM
COCCn1c(=O)c(CCc2ccccc2)nc2cncnc21 7.94 µM
COC(=O)c1ccccc1OCC(=O)N1CCN(c2ccc(Cl)cc2)CC1 15.8 µM
CC(C)CC(c1nnnn1C(C)C)N1CCN(c2ccccc2)CC1 (stereo unspecified) 3.98 µM
Nc1nc(=S)[nH]c2c1C1(CCCC1)Cc1ccccc1-2 20 µM
Cc1ccc(-c2cc(-c3nnc(SCC(=O)NC(C)C(C)C)n3N)c3ccccc3n2)cc1 (stereo unspecified) 14.1 µM
Cc1ccccc1-c1cncnc1Nc1ccc(F)cc1 0.2 µM
Cc1cc2c(cc1C)NC1=C(N2)O[C@H](c2c[nH]c3ccc(COc4ccccc4)cc23)C1=O 3.98 µM
Cc1ccc(C2CC(C(F)(F)F)n3nc(C(=O)NCCN4CCOCC4)cc3N2)cc1 (stereo unspecified) 7.94 µM
Cc1cc(CNC(=O)[C@H]2C[C@@H]2[C@H](NP(=O)(c2ccccc2)c2ccccc2)c2ccccc2)nn1C 2.51 µM
Cc1cc(C)n(C(=O)CCCCCCCCC(=O)n2nc(C)cc2C)n1 4.47 µM
COC(=O)c1ccc(C(=O)OC)c(NC(=S)N2CCN(c3ccccc3)CC2)c1 7.94 µM

AC50, inactive:
O=C(O)CN(CCOCCOCCN(CC(=O)O)CC(=O)O)CC(=O)O
